Pf growth 96h = Primary qHTS for delayed death inhibitors of the malarial parasite plastid, 96 hour incubation; P. falciparum luciferase reporter growth, 96 h; Potency, µM (series often up to 28.7 µM), for the others: top-dose activity change, negative = inhibition, usual class: inhibitors; hit rate 6.9% among 320,000; note: % is set by controls: 0 for no effect and ±100 for the full control effect
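96 h incubation, 37 C, 5% CO2, of luciferase-reporter P. falciparum-infected RBCs (2% hematocrit, 0.05% parasitemia final) with test compounds; endpoint luminescence.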
Sm TGR inh = qHTS Assay for the Inhibitors of Schistosoma Mansoni Peroxiredoxins | Schistosoma mansoni thioredoxin glutathione reductase (TGR), Q962Y6 | purified TGR, DTNB reduction, TNB absorbance 405 nm | Potency, µM (titrated, usually from 114 µM), for the others: at the top dose activity change, negative = inhibition, hits mostly inhibitors | hit rate 3% among 360,000 | AID 485364, 2010; note: % is set by controls: 0 for no effect and ±100 for the full control effect; nearly all actives have a fitted effect of over 60% in size
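TGR 20 nM + NADPH 100 uM (dispensed conc.), cpd preinc 15 min RT; start with NADPH (500 uM addition) then DTNB (15 mM addition). Kinetic TNB absorbance, 405 nm filter. Four-parameter Hill fit across titration.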
Pf growth 48h = Primary qHTS for delayed death inhibitors of the malarial parasite plastid, 48 hour incubation; hit rate 5.9% among 310,000; P. falciparum luciferase growth in erythrocytes, 48 h; AID 504832, 2011; Potency, µM (titrated, usually from 28.7 µM), for the others: top-dose activity change, negative = inhibition, most hits filed as inhibitors; note: % is set by controls: 0 for no effect and ±100 for the full control effect
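First compound was added to culture medium, then infected red cells at 0.1% parasitemia and 2% hematocrit (final). After incubation at 37 C under 5% CO2, luciferase detection reagent was dispensed and light output recorded.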
SARS PLpro yeast = qHTS of Yeast-based Assay for SARS-CoV PLP | S. cerevisiae expressing SARS-CoV PLpro, growth rescue | Potency, µM (top dose mostly 32.9 µM), inactives show at the highest dose activity, positive = growth rescue, most hits filed as activators | hit rate 0.19% among 330,000; calls by dose curve; note: 0% is about no effect; nearly all actives have a fitted effect of over 55% in size
An asterisk follows results filed as active; ? = inconclusive; . = no result given; [ ] = dose if it differs, or a comment. Rows were chosen to be rich in hits. Some 12% of all compounds tested hit in one or more screens of this group. Unless noted, calls come from the whole dose curve; as a rule, active = well fitted curve in the direction sought with a large enough effect; inconclusive = small, poorly fitted or top-dose-only effect, or another doubt; inactive = no such curve, though single readings can be large; an effect the other way counts as inactive or inconclusive. Potency is the fitted concentration of half-maximal effect.

SMILES	Pf growth 96h	Sm TGR inh	Pf growth 48h	SARS PLpro yeast
CCN(CC)c1ccc(-c2nn3c(-c4ccccc4OC)nnc3s2)cc1	11%[5.75 µM]	-1%	2.6µM*	-18%
Cc1cc(C)n(-c2cc(N3CCN(C(=O)c4ccc(C(C)(C)C)cc4)CC3)ccc2[N+](=O)[O-])n1	9.3µM*	0%	4.7µM*	1%
COc1cccc(NC(=O)C2C3C=CC(O3)C2C(=O)NCc2cccnc2)c1 (centres undefined)	3%	50µM*	-7%	-12%
OCCNC(=S)NCCc1ccccc1	86%	2%	16%	4%
COc1ccc(OC)c(NC(=O)c2c(NCc3ccc(C)o3)sc3c2CCCCC3)c1	.	3.5µM*	.	.
Cc1ccc(-n2cc(CNC(C)Cn3cncn3)c(-c3ccc(F)cc3)n2)cc1 (centres undefined)	11%	.	7.4µM*	-2%
Cc1ccc(CNCC2CCCO2)o1 (centres undefined)	13µM*	-20%	-3%	-2%
O=C(NC(=S)NC1CCCCC1)c1ccccc1[N+](=O)[O-]	-22%	-22%	?	11%
CCCn1c(CCC(=O)Nc2cc(C(=O)OC)cc(C(=O)OC)c2)nc2cccnc21	.	2%	.	.
COc1ccc(C2=NN(C(=O)CCC(=O)O)C(c3ccc(F)cc3)C2)cc1 (centres undefined)	15µM*	-3%	-25%	2%
COc1ccc2cc(C(=O)N3CCCC(Nc4ccc(F)cc4)C3)n(C)c2c1 (centres undefined)	5.9µM*	-17%	-4%	0%
CCC(C(=O)Nc1ccccc1C(=O)OC)n1nc(C)c2c(C)n(-c3ccc(C)cc3)nc2c1=O (centres undefined)	.	6%	.	.
CC1CCCC(NC(=O)CN2C(=O)NC(c3ccccc3)(c3ccccc3)C2=O)C1C (centres undefined)	?	-10%	15µM*	6%
Cc1ccc(CN2C(=O)C(CC(C)C)Nc3ncnc(N4CCN(c5ccccn5)CC4)c32)cc1 (centres undefined)	?	-18%	9.3µM*	3%
CCN1CCN(C(c2ccccc2)c2nnnn2Cc2ccc3c(c2)OCO3)CC1 (centres undefined)	19%	-18%	22%	1%
CCOc1ccc(NC(=O)CN(C)C(=O)CC2OC(=O)c3ccccc32)cc1OCC (centres undefined)	-1%	1%	?	-4%
CC1=C(C(=O)NCc2ccccc2F)C2(CCCCC2)OC1=O	.	3%	.	.
Cc1c(C)c2ccc(OCC(=O)Nc3ccccn3)c(C)c2oc1=O	1%	-6%	-19%	-19%
O=C(O)COc1ccccc1C1C2C(=O)N(c3ccc(F)cc3)C(=O)C2ON1c1ccccc1 (centres undefined)	2%	?	22%	4%
CC(C)N1C(=O)NC(=O)C2(Cc3cc([N+](=O)[O-])ccc3N(C)C2c2ccccc2)C1=O (centres undefined)	12µM*	-5%	?	-6%
CCCOc1ccc(C(=O)Nc2cc(S(=O)(=O)N3CCOCC3)ccc2N2CCOCC2)cc1	?	1%	12µM*	0%
COc1cccc(CN2CCCN(S(=O)(=O)c3ccc(Br)cc3)CC2)c1	36%	40µM*	?	6%
CC(C(=O)N1CCN(Cc2ccc3c(c2)OCO3)CC1)n1cc([N+](=O)[O-])cn1 (centres undefined)	3%	3%	9%	2%
O=C(CCCOc1ccc(Br)cc1)NNC(=O)c1ccncc1	7%	4%	-22%	2%
CNC(=O)c1ccc(-n2nc(C)cc2-c2ccccc2)cc1	?	18%	1.7µM*	2%
SMILES	Pf growth 96h	Sm TGR inh	Pf growth 48h	SARS PLpro yeast
O=S(=O)(c1ccccc1)c1nc(-c2ccccc2Cl)oc1NCCN1CCOCC1	?	-19%	.	20%
O=C(CSc1nc(-c2ccc(F)cc2)cc(C(F)(F)F)n1)NCCc1ccccc1	.	-1%	.	.
Cc1ccccc1OCC(O)Cn1c2ccccc2c2ccccc21 (centres undefined)	12µM*	6%	8.3µM*	-46%
Cc1ccc(O)c(C(CC(=O)N2CCCC2)c2ccccc2)c1 (centres undefined)	0.37µM*	1%	-1%	28%
CCCn1c2ccccc2c2cnn(CC(=O)Nc3cc(C)c(Cl)cc3OC)c(=O)c21	.	-12%	.	.
Cc1ccc(-c2nnn(CC(=O)N(Cc3ccccc3F)C(C(=O)NC3CCCC3)c3ccncc3)n2)o1 (centres undefined)	?	40µM*	9.3µM*	8%
CC(=O)N1CCCC1c1nc2ccccc2n1Cc1ccccc1C (centres undefined)	.	5%	.	.
O=c1[nH]c(C2CCN(S(=O)(=O)/C=C/c3ccccc3)CC2)nc2c1nnn2Cc1ccccc1	-69%	0%	4.7µM*	0%
Cc1cccc(C(=O)NC(=S)NCc2cccnc2)c1	27%	-30%	6%	0%
CCC(C(=O)OCc1csc(CC(=O)Nc2ccccc2C)n1)c1ccccc1 (centres undefined)	?	-6%	12µM*	-1%
COc1ccc(NS(=O)(=O)c2cccc3cccnc23)cc1Cl	0.93µM*	-18%	?	4%
CC1CCCC(NC(=O)c2ccc3c(c2)N(Cc2ccccc2)C(=O)CS3=O)C1C (centres undefined)	10µM*	10%	17µM*	-9%
COc1ccc(C(=O)N2CCN(C3CCC(c4ccccc4)CC3)CC2)cc1OC (centres undefined)	9.3µM*	-10%	?	1%
Oc1ccc(-c2ccccc2)cc1CN1CCCCCC1	?	10%	0.66µM*	2%
COc1ccc(C2N=C(N)N=C(N)N2c2ccc(C)cc2)cc1 (centres undefined)	5.9µM*	8%	.	-2%
CCCNS(=O)(=O)c1ccc(CCC(=O)Nc2ccc3c(c2)OCCO3)cc1	?	0%	?	7%
O=C(Nc1ccc2c(c1)OCO2)c1ccc(Br)c(S(=O)(=O)N2CCCC2)c1	34%	-34%	2.6µM*	-2%
COc1ccc(/C=N/Nc2nc(NCc3ccco3)nc(Nc3ccc(OC)cc3)n2)cc1	?	0%	15µM*	-4%
Cc1nc(SCc2ccc(O)c([N+](=O)[O-])c2)n[nH]1	15%	-12%	-2%	5%
N#Cc1nccnc1S(=O)(=O)c1cccs1	-2%	0.1µM*	4%	-6%
Cc1oc(-c2ccccc2)nc1CS(=O)CC(=O)NC1CCCCCC1 (centres undefined)	16%	7.1µM*	26%	1%
O=S(=O)(NCCCSc1ccccc1)c1ccccc1F	18%	11%	14%	-2%
O=C(O)c1cccc2c1C(=O)c1ccc(-c3ccc(F)cc3OCc3ccccc3)cc1S2(=O)=O	?	32µM*	?	3%
CN(C)S(=O)(=O)c1ccc(SCC(=O)N2CC(=O)Nc3ccccc32)nc1	?	-10%	?	-3%
O=S(=O)(Nc1ccc2c(c1)nc1n2CCN(Cc2ccccc2)C1)c1ccc(F)cc1	-16%	?	12µM*	-3%
